The list is not random: actives were taken first. Their share in the collection is about 3.8%.
S2 tox = viability counter-screen for ATXN expression inhibitors | Potency, µM (top dose mostly 56.7 µM), most hits filed as cytotoxic | S2 cells (HEK-293 line with an ATXN2-luciferase reporter) viability, CellTiter-Fluor protease fluorescence, 24 h | hit rate 0.49% among 400,000; also: nearly all actives have a fitted effect of over 40% in size
ATXN2 expr inh = inhibitors of ATXN2 expression; HEK-293 ATXN2-luciferase reporter, luminescence, 24 h; Potency, µM (series often up to 57 µM), for inactives: at the highest dose activity change, negative = inhibition, most hits filed as inhibitors; hit rate 0.72% among 360,000; AID 1745845; also: % is scaled to controls: 0 for no effect and ±100 for the full control effect; nearly all actives have a fitted effect of over 55% in size
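ATXN2-luciferase reporter cells (luciferase flanked by upstream and downstream ATXN2 gene portions) were treated 24 h at 37 °C with compounds at up to 57 uM. SteadyGlo luminescence gave expression; GF-AFC fluorescence gave viability.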
HepG2 viability = counter-screen for TGF-b inhibitors: cytotoxicity in HepG2 cells; HepG2 CAGA-GFP viability, ATP luminescence, 18 h; Potency, µM (series often up to 46.1 µM), for inactives: top-dose activity change, negative = cytotoxicity, most hits filed as cytotoxic; hit rate 0.76% among 410,000; AID 588856
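HepG2 CAGA-GFP cells (1000/well, DMEM with 1% FBS) received compound, then TGF-beta at 500 pg/mL final, and were incubated 18 hours at 37 degrees C. Viability was read by CellTiter-Glo luminescence. Media-only wells were set as complete cell-killing and DMSO as no toxicity.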
A549 tox = kills or reduces viability of A549 cells in Nrf2 counter-screen; hit rate 0.16% among 390,000; A549 ARE-Fluc cells, CellTiter-Fluor viability, 18-24 h; Potency, µM (titrated, usually from 46 µM), without a hit: at the highest dose activity change, negative = cytotoxicity, usual class: inhibitors; also: % is scaled to controls: 0 for no effect and ±100 for the full control effect
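Cytotoxicity counterscreen: CellTiter-Fluor fluorescence was measured in A549 ARE_Fluc cells after 18-24 h of compound exposure in a concentration series. The subsequent BugLite luminescent read reports ARE-luciferase activity.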
Nrf2 inh = blocks Nrf2 signaling. A549 ARE-Fluc reporter, luciferase luminescence, 18-24 h. Potency, µM (top dose mostly 46 µM), inactives show top-dose activity change, negative = inhibition, usual class: inhibitors. hit rate 2.1% among 360,000; also: % is scaled to controls: 0 for no effect and ±100 for the full control effect; nearly all actives have a fitted effect of over 60% in size
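Nrf2 activity is the BugLite luminescence, read 15 min after reagent at room temperature, following CellTiter-Fluor cytotoxicity readout (30 min, 37C). Compound titrations were applied for 18-24 h to 5000 A549 ARE_Fluc cells/well in 5% FBS OPTI-MEM.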
TGFb SMAD3 inh = TGF-b pathway inhibition. HepG2 CAGA-GFP TGF-b/SMAD3 reporter, GFP fluorescence, 18 h; TGF-beta stimulated, 500 pg/mL final. Potency, µM (doses to about 46.1 µM), without a hit: top-dose activity, negative = inhibition, actives largely listed as inhibitors. hit rate 1.2% among 410,000. AID 588855; also: % is scaled to controls: 0 for no effect and ±100 for the full control effect; nearly all actives have a fitted effect of over 65% in size
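Smad-responsive CAGA-GFP expression was quantified in HEPG2 cells exposed to compounds and 500 pg/mL final TGF-beta for 18 h at 37 degrees C; unstimulated wells defined full inhibition.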
Starred values were filed as active, the others as inactive; i = inactive; u = inconclusive; x = not tested or not shown; ! = a repeat was not active; [ ] = remark or other dose. Calls follow the shape of the dose curve; as a rule, active = well fitted curve in the direction sought with a large enough effect; inconclusive = small, poorly fitted or top-dose-only effect, or another doubt; inactive = no such curve, though single readings can be large; an effect the other way counts as inactive or inconclusive. Potency is read from the fitted curve at half-maximal effect.

SMILES	S2 tox	ATXN2 expr inh	HepG2 viability	A549 tox	Nrf2 inh	TGFb SMAD3 inh
O=C(Nc1ccccc1)/C(=C1\CCCN1)[N+](=O)[O-]	i	23%	0%	-2%	3%	-13%
Clc1ccccc1-c1nn2c(-c3ccncc3)nnc2s1	i	4%	-18%	-6%	8.2µM*	-1%
NC(=O)C1=CC2C3C=CC2(O)C(=O)OC3O1 (stereo unspecified)	x	21µM*	13µM*	-8%	-16%	11µM*
Cc1ccc(NC(=O)c2cc3c(s2)CCC3)cc1S(=O)(=O)N1CCOCC1	x	x	-23%	-19%	21µM*	-12%
CCCCCCN1CCN(C2CN(Cc3ccc(F)cc3)S(=O)(=O)C2)CC1 (stereo unspecified)	u	-20%	-17%	x	x	u
CC(C)(C)c1ccc(Oc2ccc(NC(=O)c3ccco3)cn2)cc1	u	x	-60%	0%	u	11µM*
CC(C)CC(=O)N1CCN(Cc2ccc3ccccc3c2)CC1	i	x	-49%	-2%	u	u
COc1ccc2c(c1)[nH]c1c(N3CCN(Cc4ccc5c(c4)OCO5)CC3)ncnc12	10µM*	14µM*	-53%	-6%	13µM*	20µM*
O=c1oc(Cc2ccccc2)nc2ccccc12	i	x	24%	1%	26%	2%
O=S1(=O)CC(N2CC=CC2)CN1Cc1cn(Cc2cccc(C(F)(F)F)c2)nn1 (stereo unspecified)	i	5%	x	x	x	x
Cc1ccccc1C(=O)Oc1cc(N)n(S(=O)(=O)c2ccccc2)n1	i	3%	-8%	-3%	7.3µM*	-12%
CC(NC(=O)c1ccccc1)C(=O)NNC(=O)c1ccccc1Cl (stereo unspecified)	u	x	4%	14%	2%	-3%
Cc1ccc(CN(Cc2ccco2)C(=S)NCC(=O)NCc2cccnc2)cc1	i	-16%	6%	-10%	7.3µM*	-3%
O=c1c2c(nc3c(-c4ccc(Cl)cc4)c[nH]n13)CCC2	u	13µM*	-25%	-7%	u	u
CC(C)CC(=O)Nc1nc2c(s1)CC(C(C)(C)C)CC2 (stereo unspecified)	i	61%	-26%	0%	u	-21%
COc1cc(F)ccc1-c1cc(C(=O)Nc2ccc(C)c(NS(C)(=O)=O)c2)[nH]n1	i	3%	-61%	x	x	u
Cc1cccc(N(CC(=O)Nc2c(C)n(C)n(-c3ccccc3)c2=O)S(C)(=O)=O)c1C	i	-1%	-5%	20%	-16%	2.8µM*
CCOC(=O)c1ccccc1NS(=O)(=O)c1ccccc1	i	5%	-27%	u	23µM*	-3%
CC(C)[C@H](NS(=O)(=O)c1cccc(Cl)c1)C(=O)OCC(=O)NC(=O)CN1CCCC1=O	u	x	5%	-1%	u	13%
CCOC(=O)c1ccc2c(c1)n(CC)c(/C=C/N(C)c1ccccc1)[n+]2CC	i	-33%	-17%	u	3.3µM*	0%
CCOc1ccc(NC(C(=O)Nc2cccc(C(C)=O)c2)c2ccccc2)cc1 (stereo unspecified)	i	-11%	-5%	2%	14%	-7%
COc1ccccc1C(C)NCC(=O)NC(=O)NCc1ccco1 (stereo unspecified)	i	-3%	-12%	-8%	14%	3%
COc1cc(-c2ccc3c(=O)c4ccccc4n(C)c3c2)cc(OC)c1OC	i	-23%	-26%	u	13µM*	10%
COc1ccc(-c2cn3nc(N4CCCC(C(=O)NCc5ccc(Cl)cc5)C4)sc3n2)cc1 (stereo unspecified)	i	13%	-11%	-1%	x	-17%
CS(=O)(=O)c1ccc(Cl)c(NC(=O)COC(=O)c2ccc(F)cc2Cl)c1	i	-21%	-12%	13%	12µM*	-7%
SMILES	S2 tox	ATXN2 expr inh	HepG2 viability	A549 tox	Nrf2 inh	TGFb SMAD3 inh
COc1ccc(NC(=O)c2ccc(COCC(F)(F)C(F)F)cc2)cc1OC	i	-3%	-32%	-5%	-22%	-19%
CC1(Cc2ccccc2OC(F)(F)F)C(=O)Nc2c(Cl)ccc(Cl)c21 (stereo unspecified)	u	0%	-94%	x	x	14µM*
O=C(Nc1ccc2c(c1)OCO2)N1CCN(c2ncc(C(F)(F)F)cc2Cl)CC1	i	-18%	-22%	-9%	9.2µM*	-2%
O=C1CC(N(CCc2ccccc2)C(=S)Nc2ccccc2)C(=O)N1c1ccc(Br)cc1 (stereo unspecified)	u	u	2.2µM*	u	u	u
CC(C)c1nnc(NC(=O)CCS(=O)(=O)c2nc(-c3cccs3)cc(C(F)(F)F)n2)s1	u	-7%	-95%	u	23µM*	14µM*
COc1ccc(-n2cc(C(=O)NCCc3ccc(C)cc3)c3ccccc3c2=O)cc1	x	x	-16%	-2%	18µM*	u
Cc1nc([N+](=O)[O-])c(Br)n1CC(=O)c1ccc2ccccc2c1	32µM*	u	10µM*	-15%	u	u
O=C(Nc1nsc(-c2ccccc2)n1)c1ccc(F)cc1	i	35%	2.8µM*	8%	5%	-5%
O=C(Nc1cccnc1)c1cccc(S(=O)(=O)N2CCc3ccccc32)c1	i	-15%	-6%	-3%	u	-20%
Cc1cc(O)c(C(C)C)cc1NC(=S)Nc1cc(C(C)C)c(O)cc1C	u	u	4%	0%	-5%	10µM*
CCC(C)[C@H](NC(=O)N1CCCCCC1)C(=O)OC (stereo partly specified)	i	x	-32%	15%	1%	-7%
CC1(C)O[C@H]2C[C@@H]3[C@H]4CCC5=CC(=O)C=C[C@]5(C)[C@@]4(F)[C@@H](O)C[C@]3(C)[C@]2(C(=O)CO)O1	x	-5%	x	x	x	x
Cc1ccc(NC(=O)C2CCCN2S(=O)(=O)c2ccc3nc(-c4ccccc4)[nH]c3c2)cc1F (stereo unspecified)	x	x	-42%	-3%	21µM*	u
CCCCC#Cc1cncc(C(=O)NN)c1	i	u	-24%	3%	18µM*	12%
Cc1ccc(C)c(-n2c(-c3csc(C)c3C)n[nH]c2=S)c1	i	1%	-29%	1%	10%	-21%
CCc1ccc(NC(=O)c2ccc3c(c2)N(Cc2ccc(C)cc2)CCS3)cc1	i	35%	-13%	-2%	u	-2%
COc1ccc(-c2cc(N)n(S(=O)(=O)c3ccc(C)cc3)n2)c(OC)c1	i	-7%	-23%	2%	-4%	-9%
